Holding throughout (test): glycan array binding signal (z-score within array); higher = stronger binding
Common to all, as to conditions: glycan notation: IUPAC condensed, linker removed

Assay [1] addresses GlcA3S(b1-3)Gal(b1-4)GlcNAc(b1-3)Gal(b1-4)Glc. In a few lines: (§1)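 Negative Z-scores can be read as non-binding. The Z-score is calculated within each array and then averaged across arrays of one protein sequence at different concentrations or buffers and across linkers. Arrays, 3228 in all, were curated from the Consortium for Functional Glycomics database and kept only where the protein sequence was available.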

Assay [2] concerns the target GlcNAc(b1-3)Gal(b1-4)GlcNAc. In a few lines: as §1
Assay [3] addresses GlcNAc(b1-3)Gal(b1-4)GlcNAc(b1-3)Gal(b1-4)GlcNAc(b1-3)Gal(b1-4)GlcNAc(b1-2)Man(a1-3)[GlcNAc(b1-3)Gal(b1-4)GlcNAc(b1-3)Gal(b1-4)GlcNAc(b1-3)Gal(b1-4)GlcNAc(b1-2)Man(a1-6)]Man(b1-4)GlcNAc(b1-4)[Fuc(a1-6)]GlcNAc. The gist of the method:
as §1

A further assay addresses GlcNAc(b1-3)Man. In a few lines: as §1
Assay [4] concerns the target GlcNAc(b1-4)Gal(b1-4)GlcNAc. The gist of the method: as §1
Assay [5] addresses GlcNAc(b1-4)GlcNAc(b1-4)GlcNAc(b1-4)GlcNAc(b1-4)GlcNAc(b1-4)GlcNAc. The gist of the method:
as §1

The next assay concerns the target GlcNAc(b1-6)GalNAc. In a few lines:
as §1

For assay [6], the target named is Man(a1-2)Man(a1-2)Man(a1-6)[Man(a1-3)]Man. In a few lines:
as §1

In assay [7] the target is Man(a1-3)[Man(a1-6)]Man(a1-6)[Man(a1-3)]Man. The gist of the method: as §1
The target in the next assay is Man(a1-6)Man. In a few lines: as §1
In assay [8] the target is Neu5Ac(a2-3)Gal(b1-4)GlcNAc(b1-2)[Neu5Ac(a2-3)Gal(b1-4)GlcNAc(b1-6)]Man(a1-6)[Neu5Ac(a2-3)Gal(b1-4)GlcNAc(b1-2)Man(a1-3)][GlcNAc(b1-4)]Man(b1-4)GlcNAc(b1-4)GlcNAc. The gist of the method:
as §1

The target of assay [9] is Neu5Ac(a2-6)Gal(b1-3)GlcNAc(b1-3)[Gal(b1-4)GlcNAc(b1-6)]Gal(b1-4)Glc. In a few lines: as §1
In assay [10] the target is Neu5Ac(a2-6)Gal(b1-4)GlcNAc. The gist of the method:
as §1

Assay [11] concerns the target Neu5Ac(a2-6)Gal(b1-4)GlcNAc(b1-2)Man(a1-6)[GlcNAc(b1-2)Man(a1-3)]Man(b1-4)GlcNAc(b1-4)GlcNAc. In a few lines: as §1
Assay [12] concerns the target Neu5Ac(a2-6)Gal(b1-4)GlcNAc(b1-2)[Neu5Ac(a2-6)Gal(b1-4)GlcNAc(b1-4)]Man(a1-3)[GlcNAc(b1-4)][Neu5Ac(a2-6)Gal(b1-4)GlcNAc(b1-2)[Neu5Ac(a2-6)Gal(b1-4)GlcNAc(b1-6)]Man(a1-6)]Man(b1-4)GlcNAc(b1-4)GlcNAc. The gist of the method: as §1
Assay [13] addresses Neu5Ac(a2-6)Gal(b1-4)GlcNAc(b1-3)Gal(b1-4)GlcNAc(b1-3)GalNAc. The gist of the method: as §1
For assay [14], the target named is Neu5Ac(a2-6)Gal(b1-4)GlcNAc(b1-3)GalNAc. The gist of the method:
as §1

The target of the next assay is Neu5Gc(a2-6)GalNAc. In a few lines:
as §1

About 410 targets per protein were measured; listed, in parts, are those with the strongest signals and a random draw of the rest.

B1: PX9961Q-bfa-504-27-504 (Bacteroides fragilis) (protein)
chain: NDWLDRKPADGIPSEDAITNYNDALTARTGMYDGIQGNSNATSYYGARMFYYGDVRADDMQARTQGMRSSSCYEMLYTVDDAPNMWNIPYNVIRRANRLIEAINEKKVTDATEAQIGKIYSEALVVRALVHFDLVRIYGMPYTADNGASLGVPVIVKPLERNDLPSRNTVAEVYTQVITDLTDAINSGYLAKDQTPGYINEWAAKALLTRVYLTKGDNENALKVAEDIITNSPYKLWTNEEYVNAWYKSNGAHTNEMIFEVVNASNDDWTDRNGIAYLLNENGYADAIVTKSFMNMLSQDPKDVRIGMVLPAQYDKDLQEEYGDAKIFINKFPADKDDVGEMRLNNLPLLRLSEVYLSAAEAAAKLGGHQDKAAKYLNEIVQRANPEAKAISEADATVERIILERRKEMIGEGQRYFDALRNNETIVRYKDEGDKGYHYSLIKESQSFDRTYFRAILPIPVDETNVNPNLRAQQNPGY
For B1, the “glycan array binding signal (z-score)” value was -1.22 in assay [1]; -0.27 in assay [2]; 2.65 in [3]; 0.083 with GlcNAc(b1-3)Man; -0.752 in assay [4]; -0.594 in [5]. The “glycan array binding signal (z-score)” value in the assay with GlcNAc(b1-6)GalNAc is 0.361; in assay [6], 0.712; in assay [7], 0.661; in the assay with Man(a1-6)Man, -0.352; in [8] it was 0.676; in assay [9] it was 6.14. Further, the “glycan array binding signal (z-score)” value in assay [10] is -0.355; in assay [11], -0.638; in [12], 2.53; in assay [13] it was -0.164; in assay [14] it was -0.107; in the assay with Neu5Gc(a2-6)GalNAc it was 0.187.
